The list shows a part of the results. Unmarked numbers belong to inactive results.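 How the source made its calls: active means every replicate shows growth inhibition above 50%; inconclusive means at least half, but not all, replicates pass that cutoff; inactive means fewer than half of replicates pass it.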

The nature of the assay: inhibitors of JMH597 bacterial growth – JMH597 strain, OD600 absorbance, counter-screen for AI-2 quorum sensing project, confirmation (AID 2726). The conditions noted are these: Vibrio harveyi JMH597 growth, 9 h, at 7.5 µM, stronger effect = higher value, lacks LuxN and CqsS sensors. (Counterscreens check selectivity or assay interference.)
For `CC(=O)c1cccc(OCc2cc(C(=O)NC(C)Cc3cccnc3)no2)c1` (configuration not stated), the growth inhibition was 1.63%.

Regarding `Cc1ccccc1C(=O)Nc1ccc(N2CCCCCC2)cc1`, the growth inhibition was 25.5%.

As to `CC(C)(C)c1ccc(OC2=CS(=O)(=O)c3ccccc32)cc1`, the growth inhibition is 31.5%.

In the case of `O=C(Nc1ccc(F)c(Cl)c1)C1CCN(S(=O)(=O)c2cccnc2)CC1`, the growth inhibition was -9.31%.

Consider `O=C(/C=C/c1ccc2c(c1)OCO2)NCc1ccc(F)cc1`, for which the growth inhibition was 4.99%.

Regarding `COc1ccc(/C(N)=N/OC(=O)Cc2ccccc2)cc1`, the growth inhibition was 15.4%.

As for `O=C(CCC(=O)c1cccs1)Nc1nc2ccccc2s1`, the growth inhibition is -16.4%.

As for `COc1cccc(NC(=O)NCc2ccc(F)cc2)c1`, the growth inhibition was -8.06%.

Turning to `O=C(/C=C/c1ccc2c(c1)OCCO2)c1ccc(O)cc1`, the growth inhibition is 2.39%.

For `Cc1cc(CN(C)C(=O)c2cc(COc3ccc(C)c(C)c3)on2)n[nH]1`, the growth inhibition was 25.5%.

With `CC(CNc1ccc([N+](=O)[O-])cc1)NC(=O)c1ccccc1Br` (configuration not stated), the growth inhibition is 16.7%.

Turning to `Cc1cc(C(=O)OCC(=O)Nc2ccc(F)c(F)c2)c(C)o1`, the growth inhibition was 2.76%.

For `O=C1COc2ccc(S(=O)(=O)Nc3ccc(OC(F)(F)F)cc3)cc2N1`, the growth inhibition is 41.4%.

As to `Cc1ccc(Cc2nc(-c3cccc(C)c3)no2)cc1`, the growth inhibition was 30.5%.

For `O=C(c1cc(-c2cccc(O)c2)on1)N1CCc2ccccc2C1`, the growth inhibition was 14.2%.

Take `Cc1ccsc1C(=O)OCC(=O)c1cc2ccccc2o1`: the growth inhibition was 32.2%.

As for `Cc1nn(CC(=O)Nc2ccc(F)cc2)c(=O)c2ccccc12`, the growth inhibition was 2.73%.

With `COC(=O)c1ccc(SCc2ccccc2)nc1`, the growth inhibition is 13.9%.

Turning to `S=C(NCc1ccc(Cl)cc1)NC1CCCCC1`, the growth inhibition is 11.3%.

With `CCOC(=O)c1nn(-c2cccc(C)c2)cc1C(=O)c1ccccc1`, the growth inhibition was -8.39%.

`Cc1ccc(Oc2cnn(-c3ccccc3)c(=O)c2Br)cc1`: the growth inhibition was -6.12%.

For the compound `CCOc1ccc(/C=N/NC(N)=S)cc1`, the growth inhibition was 8.81%.

For the compound `Cc1ccc(NC(=O)C2CC2c2ccccc2)cc1` (configuration not stated), the growth inhibition was -14.1%.

Take `N/C(=N\OC(=O)CCc1ccccc1)c1cccnc1`: the growth inhibition is 3.39%.

`Cc1cccc(CSc2ccc(-c3cccs3)nn2)c1`: the growth inhibition was 18.7%.

Take `Cc1ccc(NS(=O)(=O)c2ccc3c(c2)NC(=O)CO3)cc1`: the growth inhibition was -1.97%.

With `Cc1ccccc1NC(=O)CCOc1ccccc1`, the growth inhibition was -12.9%.

With `O=C(COC(=O)C1CCCCC1)Nc1ccc([N+](=O)[O-])cc1`, the growth inhibition was -6.27%.

With `COC(=O)C1CCN(C(=O)c2ccc3oc(Cc4ccc(Cl)cc4)nc3c2)CC1`, the growth inhibition is 26.4%.

Regarding `O=C(COc1ncnc2ccccc12)NC(=O)NCc1ccccc1`, the growth inhibition was 17.5%.

Regarding `O=C(Cn1cnc2ccccc2c1=O)Nc1cccc(S(=O)(=O)N2CCCCC2)c1`, the growth inhibition is 22.5%.

For the compound `CN(Cc1cnccn1)C(=O)c1cc(COc2cccc(C(F)(F)F)c2)on1`, the growth inhibition is 4.24%.

The record behind these values is PubChem BioAssay AID2726 (Broad Institute, 2010).
